According to PubChem BioAssay AID2284205 (EPA ToxCast):
Activity calls are given as the source filed them. Rule for the calls: active = hit-call score of the fitted dose curve at least 0.9, where 1 is the maximum; inactive = score below 0.9.

Biological target: Peroxisome proliferator-activated receptor gamma (Homo sapiens) (UniProt P37231)
Experiment: ERF_TW_NR_hPPARG: Eurofins (ERF) Nuclear Receptor (NR) Radioligand Binding LeadHunter Assay for human Peroxisome Proliferator-activated Receptor gamma (PPARg) Agonism, conducted at Taiwan lab site
Description: ERF_TW_NR_hPPARG is a biochemical, single-readout assay that uses extracted gene-proteins in a cell-free assay. Measurements were taken 24 hour after chemical dosing in a 96-well plate. See PPARgamma Human NHR Binding (Agonist Radioligand) Assay, Panlabs.ERF_TW_NR_hPPARG is an assay component calculated from the ERF_TW_NR_hPPARG assay. It is designed to measure radioligand binding using a type of binding reporter as detected by scintillation counting with radiometry technology.Data from the assay component ERF_TW_NR_hPPARG was analyzed at the assay endpoint, ERF_TW_NR_hPPARG, in the positive analysis fitting direction relative to DMSO as the negative control and baseline of activity. Using a type of binding receptor, gain-of-signal activity can be used to understand changes in binding receptor as they relate to gene PPARG.To generalize the intended target to other relatable targets, this assay endpoint is annotated to the nuclear receptor intended target family, where the subfamily is non-steroidal.
Human recombinant PPARgamma-LBD expressed in insect cells are used in modified Tris-HCl buffer pH 7.2. A 0.03 ug aliquot is incubated with 5 nM [3H]Rosiglitazone and 1 ug anti-GST antibody for 24 hours at 4C. Non-specific binding is estimated in the presence of 10 uM rosiglitazone. Receptors are counted to determine [3H]Rosiglitazone specifically bound. Compounds are screened at 10 uM.Test Sample Requirements: Minimum for 1) Screen: 25 ul of 10 mM stock -OR- 1 mg (pre-weighed). 2) Dose Response: 60 ul of 10 mM stock -OR- 1 mg (pre-weighed).

Sequence of Peroxisome proliferator-activated receptor gamma (Homo sapiens) (P37231 whole entry, looked up): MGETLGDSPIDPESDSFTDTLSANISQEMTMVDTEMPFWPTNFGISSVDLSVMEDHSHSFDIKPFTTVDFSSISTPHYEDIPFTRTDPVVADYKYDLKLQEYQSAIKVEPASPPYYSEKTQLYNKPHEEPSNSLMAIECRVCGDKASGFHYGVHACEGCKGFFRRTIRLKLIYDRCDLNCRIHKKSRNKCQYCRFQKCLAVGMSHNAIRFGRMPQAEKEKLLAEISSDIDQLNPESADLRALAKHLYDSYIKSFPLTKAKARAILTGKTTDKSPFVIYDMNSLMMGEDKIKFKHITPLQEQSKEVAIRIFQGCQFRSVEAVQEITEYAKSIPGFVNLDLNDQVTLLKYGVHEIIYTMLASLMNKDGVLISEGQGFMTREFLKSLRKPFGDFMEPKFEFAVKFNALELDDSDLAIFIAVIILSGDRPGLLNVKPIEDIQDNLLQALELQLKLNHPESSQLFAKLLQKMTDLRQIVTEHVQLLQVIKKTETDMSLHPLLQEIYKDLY

AC50, active:
O=S(=O)(O)C(F)(F)C(F)(F)C(F)(F)C(F)(F)C(F)(F)C(F)(F)C(F)(F)F 31.7 µM
O=C(CC(=O)C(F)(F)C(F)(F)C(F)(F)F)c1cccs1 7.47 µM
O=C(O)C(F)(F)C(F)(F)C(F)(F)C(F)(F)C(F)(F)C(F)(F)C(F)(F)C(F)(F)Cl 13.4 µM
